Experiments:
Test in all cases: log2 ratio of Biotin-Ahx-Ub-VS probe labelling (fragment/DMSO); higher = less target engagement (more negative = stronger competition), active = hit call of the paper (q ≤ 0.05, log2 ratio ≤ -1)
Settings in all cases: compound concentration: 200 uM; treatment time: 3 h
USP42 = target: T1, USP42 (UniProt Q9H9J4)
T1 sequence (whole entry): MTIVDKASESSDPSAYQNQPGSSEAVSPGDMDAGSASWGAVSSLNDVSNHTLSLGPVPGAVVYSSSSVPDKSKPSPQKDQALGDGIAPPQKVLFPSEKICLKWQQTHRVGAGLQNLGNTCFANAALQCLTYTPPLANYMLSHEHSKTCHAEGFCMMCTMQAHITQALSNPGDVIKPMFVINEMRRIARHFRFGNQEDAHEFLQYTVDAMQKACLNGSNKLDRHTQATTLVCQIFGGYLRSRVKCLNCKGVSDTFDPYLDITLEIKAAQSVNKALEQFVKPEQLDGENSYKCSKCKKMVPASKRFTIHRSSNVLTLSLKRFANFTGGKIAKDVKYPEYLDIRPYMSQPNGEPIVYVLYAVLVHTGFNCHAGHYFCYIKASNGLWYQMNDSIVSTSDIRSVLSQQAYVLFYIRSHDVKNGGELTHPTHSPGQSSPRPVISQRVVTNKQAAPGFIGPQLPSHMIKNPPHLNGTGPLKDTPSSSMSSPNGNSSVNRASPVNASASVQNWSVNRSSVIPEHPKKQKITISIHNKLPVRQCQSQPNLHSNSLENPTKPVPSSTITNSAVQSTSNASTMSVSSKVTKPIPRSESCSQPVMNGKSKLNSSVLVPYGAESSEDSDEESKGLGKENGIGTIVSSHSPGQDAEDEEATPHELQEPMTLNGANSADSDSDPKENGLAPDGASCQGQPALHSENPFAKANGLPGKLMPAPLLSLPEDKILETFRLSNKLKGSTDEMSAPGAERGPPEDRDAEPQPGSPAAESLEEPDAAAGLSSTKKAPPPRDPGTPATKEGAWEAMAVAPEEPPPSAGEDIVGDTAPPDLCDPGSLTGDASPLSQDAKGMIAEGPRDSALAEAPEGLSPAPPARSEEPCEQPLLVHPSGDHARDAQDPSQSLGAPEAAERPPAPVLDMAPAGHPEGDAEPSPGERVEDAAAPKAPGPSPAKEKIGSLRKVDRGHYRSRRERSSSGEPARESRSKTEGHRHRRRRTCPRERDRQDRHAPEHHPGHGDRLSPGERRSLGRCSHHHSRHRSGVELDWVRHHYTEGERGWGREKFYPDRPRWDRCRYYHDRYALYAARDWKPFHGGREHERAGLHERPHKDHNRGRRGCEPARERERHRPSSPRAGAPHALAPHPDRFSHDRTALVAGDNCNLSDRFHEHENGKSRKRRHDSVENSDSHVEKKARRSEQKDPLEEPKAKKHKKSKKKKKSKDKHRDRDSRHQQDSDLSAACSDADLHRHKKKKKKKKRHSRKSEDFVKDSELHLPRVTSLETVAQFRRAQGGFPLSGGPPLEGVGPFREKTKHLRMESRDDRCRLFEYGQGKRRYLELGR
Procedure, shortened: (§1)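 HEK293T lysate, 495 µg per sample in Tris/CHAPS/IGEPAL buffer with protease inhibitors, was treated in triplicate with fragment at 200 µM or vehicle for 3 h and then with Biotin-Ahx-Ub-VS at 0.5 µM final for 1 h. Labelled DUBs were NeutrAvidin-enriched, digested with LysC and trypsin, and run by diaPASEF LC-MS/MS. Spectronaut label-free quantities were global-median-normalised, and values are average log2 fragment/vehicle ratios by unpaired t-test on proteins with ≥2 unique peptides.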

USP46 = USP46 (UniProt P62068)
Procedure, shortened: as §1

USP47 = target: T2, USP47 (UniProt Q96K76)
T2 sequence (whole entry): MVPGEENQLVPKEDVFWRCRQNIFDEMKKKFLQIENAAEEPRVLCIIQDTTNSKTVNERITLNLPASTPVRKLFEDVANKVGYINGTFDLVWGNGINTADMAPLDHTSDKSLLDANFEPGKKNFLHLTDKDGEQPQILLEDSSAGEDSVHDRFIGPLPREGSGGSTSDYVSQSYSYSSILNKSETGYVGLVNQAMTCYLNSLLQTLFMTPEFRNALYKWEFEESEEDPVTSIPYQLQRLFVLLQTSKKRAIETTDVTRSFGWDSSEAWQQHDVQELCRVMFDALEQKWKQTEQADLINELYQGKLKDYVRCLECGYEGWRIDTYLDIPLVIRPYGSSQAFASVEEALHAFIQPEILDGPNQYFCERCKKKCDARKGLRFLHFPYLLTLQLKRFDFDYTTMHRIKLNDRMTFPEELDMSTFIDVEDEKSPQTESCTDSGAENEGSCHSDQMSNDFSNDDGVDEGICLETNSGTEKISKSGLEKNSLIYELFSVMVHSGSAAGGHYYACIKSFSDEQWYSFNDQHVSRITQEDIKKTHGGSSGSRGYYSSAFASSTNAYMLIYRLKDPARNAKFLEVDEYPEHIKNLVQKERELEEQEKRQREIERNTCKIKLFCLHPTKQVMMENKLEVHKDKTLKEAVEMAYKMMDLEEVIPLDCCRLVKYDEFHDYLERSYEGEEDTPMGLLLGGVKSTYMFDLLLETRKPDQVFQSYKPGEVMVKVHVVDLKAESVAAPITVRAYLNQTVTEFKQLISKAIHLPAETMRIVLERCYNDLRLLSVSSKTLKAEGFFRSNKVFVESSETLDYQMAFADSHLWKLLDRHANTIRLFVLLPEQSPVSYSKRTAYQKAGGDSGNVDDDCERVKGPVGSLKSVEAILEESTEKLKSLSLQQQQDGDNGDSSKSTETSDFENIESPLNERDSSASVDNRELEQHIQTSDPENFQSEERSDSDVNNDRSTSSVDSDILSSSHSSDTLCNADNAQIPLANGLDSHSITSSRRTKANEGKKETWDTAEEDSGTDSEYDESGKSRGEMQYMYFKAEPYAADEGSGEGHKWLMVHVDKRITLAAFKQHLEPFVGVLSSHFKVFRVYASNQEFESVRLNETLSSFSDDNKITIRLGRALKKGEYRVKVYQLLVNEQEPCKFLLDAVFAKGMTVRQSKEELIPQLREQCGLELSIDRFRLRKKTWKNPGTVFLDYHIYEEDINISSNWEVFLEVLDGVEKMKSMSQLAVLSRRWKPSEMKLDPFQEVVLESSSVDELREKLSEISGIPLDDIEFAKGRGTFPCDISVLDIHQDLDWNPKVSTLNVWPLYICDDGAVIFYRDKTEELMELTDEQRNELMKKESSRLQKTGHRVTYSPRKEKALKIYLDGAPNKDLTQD
Procedure, shortened: as §1

USP48 = target: T3, USP48 (UniProt Q86UV5)
T3 sequence (whole entry): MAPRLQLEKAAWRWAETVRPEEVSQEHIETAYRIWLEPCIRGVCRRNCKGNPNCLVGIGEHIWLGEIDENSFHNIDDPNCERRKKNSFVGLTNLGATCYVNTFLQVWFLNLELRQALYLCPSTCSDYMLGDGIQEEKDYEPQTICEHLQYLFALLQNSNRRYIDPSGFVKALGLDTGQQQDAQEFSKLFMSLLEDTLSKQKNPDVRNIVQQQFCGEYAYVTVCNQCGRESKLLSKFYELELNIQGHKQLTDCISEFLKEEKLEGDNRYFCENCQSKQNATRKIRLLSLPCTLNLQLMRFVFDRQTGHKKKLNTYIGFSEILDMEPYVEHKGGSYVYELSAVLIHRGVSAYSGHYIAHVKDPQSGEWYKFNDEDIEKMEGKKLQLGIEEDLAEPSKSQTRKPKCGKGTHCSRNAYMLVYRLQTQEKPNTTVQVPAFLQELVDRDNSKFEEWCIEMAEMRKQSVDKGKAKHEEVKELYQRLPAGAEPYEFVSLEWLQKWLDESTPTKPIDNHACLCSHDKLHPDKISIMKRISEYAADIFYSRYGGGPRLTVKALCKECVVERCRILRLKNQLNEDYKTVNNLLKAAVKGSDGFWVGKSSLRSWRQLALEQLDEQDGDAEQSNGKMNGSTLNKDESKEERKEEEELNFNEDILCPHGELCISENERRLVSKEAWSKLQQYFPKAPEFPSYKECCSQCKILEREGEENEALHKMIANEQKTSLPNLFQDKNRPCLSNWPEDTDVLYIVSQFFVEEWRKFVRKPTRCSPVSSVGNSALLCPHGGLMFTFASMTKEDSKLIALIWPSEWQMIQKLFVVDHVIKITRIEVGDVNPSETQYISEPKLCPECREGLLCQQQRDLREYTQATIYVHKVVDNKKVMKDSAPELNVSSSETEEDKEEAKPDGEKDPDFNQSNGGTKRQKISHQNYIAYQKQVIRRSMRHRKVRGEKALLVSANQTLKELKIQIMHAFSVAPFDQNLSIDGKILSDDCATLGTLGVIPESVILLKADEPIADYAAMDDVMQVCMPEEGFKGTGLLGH
Procedure, shortened: as §1

USP5 = target: T4, USP5 (UniProt P45974)
T4 sequence (whole entry): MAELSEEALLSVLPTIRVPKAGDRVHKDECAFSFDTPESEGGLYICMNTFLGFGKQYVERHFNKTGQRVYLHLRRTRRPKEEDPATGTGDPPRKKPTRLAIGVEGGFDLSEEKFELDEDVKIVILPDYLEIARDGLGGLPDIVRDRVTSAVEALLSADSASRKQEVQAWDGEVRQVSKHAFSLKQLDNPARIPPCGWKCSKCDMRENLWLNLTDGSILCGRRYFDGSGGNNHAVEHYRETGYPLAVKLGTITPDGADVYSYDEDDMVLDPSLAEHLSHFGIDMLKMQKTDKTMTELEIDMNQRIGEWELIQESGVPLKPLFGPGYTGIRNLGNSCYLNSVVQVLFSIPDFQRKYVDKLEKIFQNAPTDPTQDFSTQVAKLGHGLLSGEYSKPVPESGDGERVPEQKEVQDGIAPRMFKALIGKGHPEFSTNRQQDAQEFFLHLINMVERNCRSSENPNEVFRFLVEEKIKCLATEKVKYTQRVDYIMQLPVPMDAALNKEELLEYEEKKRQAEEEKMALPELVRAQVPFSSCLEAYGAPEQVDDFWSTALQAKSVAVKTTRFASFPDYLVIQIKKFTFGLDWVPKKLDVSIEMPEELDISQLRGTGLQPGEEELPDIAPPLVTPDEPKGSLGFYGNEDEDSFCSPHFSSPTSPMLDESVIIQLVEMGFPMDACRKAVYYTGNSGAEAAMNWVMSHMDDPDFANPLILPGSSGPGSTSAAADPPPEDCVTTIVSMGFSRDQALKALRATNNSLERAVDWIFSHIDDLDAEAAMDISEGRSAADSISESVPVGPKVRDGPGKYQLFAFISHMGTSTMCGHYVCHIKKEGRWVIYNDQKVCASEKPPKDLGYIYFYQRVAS
Procedure, shortened: as §1

USP54 = USP54 (UniProt Q70EL1)
Procedure, shortened: as §1

USP7 = USP7 (UniProt Q93009)
Procedure, shortened: as §1

USP8 = target: T5, USP8 (UniProt P40818)
T5 sequence (whole entry): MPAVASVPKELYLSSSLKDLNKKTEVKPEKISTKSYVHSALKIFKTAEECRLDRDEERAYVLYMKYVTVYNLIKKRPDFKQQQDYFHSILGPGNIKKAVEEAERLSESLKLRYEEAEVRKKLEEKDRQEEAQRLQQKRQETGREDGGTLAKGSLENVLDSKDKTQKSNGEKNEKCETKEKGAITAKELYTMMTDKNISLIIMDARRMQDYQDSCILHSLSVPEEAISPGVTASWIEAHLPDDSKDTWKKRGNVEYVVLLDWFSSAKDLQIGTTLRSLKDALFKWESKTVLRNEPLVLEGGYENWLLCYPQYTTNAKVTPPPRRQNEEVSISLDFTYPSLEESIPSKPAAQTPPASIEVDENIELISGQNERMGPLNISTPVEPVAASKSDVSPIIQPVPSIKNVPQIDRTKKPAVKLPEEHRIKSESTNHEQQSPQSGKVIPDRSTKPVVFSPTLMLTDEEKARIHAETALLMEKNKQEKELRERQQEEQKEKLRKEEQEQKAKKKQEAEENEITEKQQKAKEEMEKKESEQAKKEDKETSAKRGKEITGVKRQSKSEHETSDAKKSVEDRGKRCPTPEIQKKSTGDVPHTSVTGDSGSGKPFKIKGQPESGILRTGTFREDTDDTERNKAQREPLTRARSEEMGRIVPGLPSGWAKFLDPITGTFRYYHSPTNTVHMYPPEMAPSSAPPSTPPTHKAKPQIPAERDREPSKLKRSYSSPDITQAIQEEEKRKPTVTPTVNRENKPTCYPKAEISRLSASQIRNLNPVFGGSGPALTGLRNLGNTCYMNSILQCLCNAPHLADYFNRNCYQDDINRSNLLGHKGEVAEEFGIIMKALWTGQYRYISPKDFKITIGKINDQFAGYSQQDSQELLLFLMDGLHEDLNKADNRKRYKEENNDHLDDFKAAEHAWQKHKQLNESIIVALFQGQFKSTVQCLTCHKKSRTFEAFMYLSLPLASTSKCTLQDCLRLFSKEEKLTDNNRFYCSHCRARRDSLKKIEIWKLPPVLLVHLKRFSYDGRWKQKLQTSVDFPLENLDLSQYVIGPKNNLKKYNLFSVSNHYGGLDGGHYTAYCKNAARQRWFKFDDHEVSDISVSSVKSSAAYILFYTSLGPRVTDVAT
Procedure, shortened: as §1

Measured: log2 ratio of Biotin-Ahx-Ub-VS probe labelling

USP7, sequence (Q93009 whole entry, looked up): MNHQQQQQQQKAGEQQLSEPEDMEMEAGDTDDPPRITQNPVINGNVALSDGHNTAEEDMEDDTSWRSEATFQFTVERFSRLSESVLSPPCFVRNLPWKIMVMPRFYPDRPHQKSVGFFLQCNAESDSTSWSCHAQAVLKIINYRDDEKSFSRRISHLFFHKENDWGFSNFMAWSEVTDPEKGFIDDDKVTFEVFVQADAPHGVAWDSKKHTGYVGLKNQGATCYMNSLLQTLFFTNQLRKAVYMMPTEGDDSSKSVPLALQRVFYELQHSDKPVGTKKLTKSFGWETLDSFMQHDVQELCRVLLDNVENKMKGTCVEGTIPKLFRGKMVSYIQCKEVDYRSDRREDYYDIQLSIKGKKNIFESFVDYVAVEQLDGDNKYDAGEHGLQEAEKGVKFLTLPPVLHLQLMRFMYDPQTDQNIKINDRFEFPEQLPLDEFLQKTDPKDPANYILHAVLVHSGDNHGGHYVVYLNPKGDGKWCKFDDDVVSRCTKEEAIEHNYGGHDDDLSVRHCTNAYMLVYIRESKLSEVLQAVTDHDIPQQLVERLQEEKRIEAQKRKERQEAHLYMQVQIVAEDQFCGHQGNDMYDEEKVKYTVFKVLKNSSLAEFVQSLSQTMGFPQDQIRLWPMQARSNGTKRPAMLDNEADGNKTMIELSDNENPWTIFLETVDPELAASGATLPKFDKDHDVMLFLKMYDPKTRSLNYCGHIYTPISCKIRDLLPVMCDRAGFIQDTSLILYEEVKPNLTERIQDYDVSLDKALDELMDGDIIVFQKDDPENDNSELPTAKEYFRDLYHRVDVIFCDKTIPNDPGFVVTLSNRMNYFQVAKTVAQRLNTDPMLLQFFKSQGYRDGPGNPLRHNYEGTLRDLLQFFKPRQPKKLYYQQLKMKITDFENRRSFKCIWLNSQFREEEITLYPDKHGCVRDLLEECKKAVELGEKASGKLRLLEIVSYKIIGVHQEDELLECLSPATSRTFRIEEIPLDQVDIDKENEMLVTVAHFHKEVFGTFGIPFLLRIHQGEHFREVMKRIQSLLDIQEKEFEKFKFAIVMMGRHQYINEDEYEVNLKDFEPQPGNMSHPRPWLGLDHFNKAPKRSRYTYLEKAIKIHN
USP54, sequence (Q70EL1 whole entry): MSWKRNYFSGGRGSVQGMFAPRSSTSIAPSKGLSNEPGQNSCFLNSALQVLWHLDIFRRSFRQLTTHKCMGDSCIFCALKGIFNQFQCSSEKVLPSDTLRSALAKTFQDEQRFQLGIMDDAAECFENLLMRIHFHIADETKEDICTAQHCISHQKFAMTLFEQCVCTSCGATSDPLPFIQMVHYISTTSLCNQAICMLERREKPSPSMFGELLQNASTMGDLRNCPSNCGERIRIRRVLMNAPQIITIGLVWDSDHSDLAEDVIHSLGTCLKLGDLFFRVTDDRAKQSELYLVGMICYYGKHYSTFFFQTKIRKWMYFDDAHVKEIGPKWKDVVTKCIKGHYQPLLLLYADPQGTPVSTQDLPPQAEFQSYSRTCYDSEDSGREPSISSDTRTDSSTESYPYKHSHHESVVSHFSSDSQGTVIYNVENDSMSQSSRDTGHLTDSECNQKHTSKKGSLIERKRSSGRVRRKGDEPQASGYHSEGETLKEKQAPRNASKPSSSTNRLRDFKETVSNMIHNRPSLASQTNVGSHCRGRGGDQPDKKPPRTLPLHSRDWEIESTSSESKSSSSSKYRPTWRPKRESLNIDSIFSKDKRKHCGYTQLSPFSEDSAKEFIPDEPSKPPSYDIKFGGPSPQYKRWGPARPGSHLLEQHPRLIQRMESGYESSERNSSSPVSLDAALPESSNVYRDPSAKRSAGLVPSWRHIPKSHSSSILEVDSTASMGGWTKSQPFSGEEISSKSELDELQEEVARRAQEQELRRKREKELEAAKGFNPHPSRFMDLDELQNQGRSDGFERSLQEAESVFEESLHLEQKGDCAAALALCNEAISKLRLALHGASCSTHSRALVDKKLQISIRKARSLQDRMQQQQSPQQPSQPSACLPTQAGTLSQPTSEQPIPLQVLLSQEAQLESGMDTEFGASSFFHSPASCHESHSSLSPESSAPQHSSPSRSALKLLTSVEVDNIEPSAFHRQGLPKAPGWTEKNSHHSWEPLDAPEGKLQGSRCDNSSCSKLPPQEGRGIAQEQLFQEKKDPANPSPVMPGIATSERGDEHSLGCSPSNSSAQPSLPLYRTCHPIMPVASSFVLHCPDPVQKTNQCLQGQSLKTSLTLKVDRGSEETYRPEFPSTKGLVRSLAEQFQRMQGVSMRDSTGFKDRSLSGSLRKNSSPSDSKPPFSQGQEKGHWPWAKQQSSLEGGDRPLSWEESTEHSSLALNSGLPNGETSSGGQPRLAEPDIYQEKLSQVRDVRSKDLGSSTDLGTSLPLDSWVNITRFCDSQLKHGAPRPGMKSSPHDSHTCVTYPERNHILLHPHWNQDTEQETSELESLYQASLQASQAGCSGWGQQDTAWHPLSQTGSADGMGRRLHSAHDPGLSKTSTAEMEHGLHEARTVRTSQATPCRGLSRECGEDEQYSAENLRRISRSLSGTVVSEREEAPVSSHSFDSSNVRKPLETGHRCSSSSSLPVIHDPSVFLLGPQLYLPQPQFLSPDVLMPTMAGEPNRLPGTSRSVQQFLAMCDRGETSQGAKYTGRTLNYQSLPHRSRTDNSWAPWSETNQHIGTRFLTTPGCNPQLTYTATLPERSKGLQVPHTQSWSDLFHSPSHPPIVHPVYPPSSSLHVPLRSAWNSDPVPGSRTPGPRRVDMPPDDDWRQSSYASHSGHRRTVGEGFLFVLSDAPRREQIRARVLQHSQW
USP46, sequence (P62068 whole entry): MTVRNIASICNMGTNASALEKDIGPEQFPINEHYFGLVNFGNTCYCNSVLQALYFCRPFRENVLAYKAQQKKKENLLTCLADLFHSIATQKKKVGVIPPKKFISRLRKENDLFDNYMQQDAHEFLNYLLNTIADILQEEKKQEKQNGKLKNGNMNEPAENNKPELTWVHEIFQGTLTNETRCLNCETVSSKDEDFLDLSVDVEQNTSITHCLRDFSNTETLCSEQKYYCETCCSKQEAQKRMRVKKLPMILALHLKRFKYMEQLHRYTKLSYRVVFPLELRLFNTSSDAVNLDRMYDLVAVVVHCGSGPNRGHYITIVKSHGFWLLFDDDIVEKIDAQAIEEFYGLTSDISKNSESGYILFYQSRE

CC(NC(=O)CCl)c1cccc(Cl)c1 (stereo not drawn)
inactive: USP42 -0.459 | USP46 -0.115 | USP47 -0.252 | USP48 -0.283 | USP5 0.0893 | USP54 0.882 | USP7 -0.385 | USP8 -0.413
